Data published in the supplement of paper PMC6555819.

What was measured:
Assay in all cases: PBM binding z-score (relative to random genomic background probes); higher = stronger binding; sequences stand for … in GC…GCGATTGACAGCGTAGAATGAAGG
[1] = tested on: FXR:RXRa (NR concentration 270 nM, RXRa partner concentration 90 nM)
How it was run: (§1)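 Ligand-free nuclear receptor dimers were bound for 1 h to custom Agilent 4×180K protein-binding microarrays. Detection used antibodies against each partner (one per run). Binding z-scores rest on regression-normalized fluorescence, with random background probes as the reference.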

[2] = tested on: LXRa:RXRa (NR concentration 270 nM, RXRa partner concentration 90 nM)
How it was run: as §1

[3] = tested on: LXRa homodimer (NR concentration 270 nM)
How it was run: as §1

[4] = tested on: LXRb:RXRa (NR concentration 270 nM, RXRa partner concentration 90 nM)
How it was run: as §1

[5] = tested on: LXRb homodimer (NR concentration 270 nM)
How it was run: as §1

[6] = tested on: PPARa:RXRa (NR concentration 270 nM, RXRa partner concentration 90 nM)
How it was run: as §1

[7] = tested on: PPARg:RXRa (NR concentration 180 nM, RXRa partner concentration 90 nM)
How it was run: as §1

[8] = tested on: PPARg:RXRa 270nM:90nM, anti-RXR (NR concentration 270 nM, RXRa partner concentration 90 nM)
How it was run: as §1

[9] = tested on: PPARg:RXRa 30nM:10nM, anti-RXR (NR concentration 30 nM, RXRa partner concentration 10 nM)
How it was run: as §1

[10] = tested on: PPARg:RXRa 90nM:30nM, anti-RXR (NR concentration 90 nM, RXRa partner concentration 30 nM)
How it was run: as §1

Sequence	PBM binding z-score [1]	PBM binding z-score [2]	PBM binding z-score [3]	PBM binding z-score [4]	PBM binding z-score [5]	PBM binding z-score [6]	PBM binding z-score [7]	PBM binding z-score [8]	PBM binding z-score [9]	PBM binding z-score [10]
ATCGAAAGGTCGAAGGTAAGTATACCCACCCGAA	3.95	3.26	0.165	2.83	0.858	4.25	3.8	3.88	1.59	2.86
TCATATAGGTAAATAGGTGAAAGTCCGTAAGTTA	1.38	1.32	0.298	1.06	-0.103	3.79	5.17	5.12	4.83	5.34
AGAATGAGGTTATCAAAGATCAGGGAAACGCTTG	1.6	5.08	-0.032	2.44	-0.277	3.13	1.78	1.69	0.863	1.53
GCATATAGGTAACACAAGGTGAAAGTCCGATTGT	0.896	3.64	-0.04	1.36	-0.351	2.19	2.09	2	0.512	1.26
ATCTCTAGGTAGAGATAGTTCAGTGAATGCAAAT	-0.234	-0.0128	0.0165	-0.111	0.0975	0.178	0.258	0.0156	0.0243	0.104
AGAATGAGGTTATTAAGATCAGGCAATTGCGGTC	1.46	1.36	0.308	1.11	-0.00931	2.58	1.42	1.73	0.485	1.18
TCATATAGGTAAATGCTAGGTGGAAGTCCGATCT	0.532	0.496	0.0241	0.66	-0.216	0.983	0.493	2.41	3.84	2.88
TTACCACGGTGAGCTGAGGTCGTTGATCCAACTC	0.647	0.233	-0.365	0.375	-1	0.798	-0.279	0.206	-0.397	-0.177
TAGCCTAGGTCATGCGGGCCAGAATAGTGTCGGC	4.39	3.19	0.255	1.79	-0.467	3.93	2.58	2.53	0.103	1.54
CTCGAAAGGTCGATTGAGGTGAGTATACGGATAA	4.35	3.38	-0.0633	2.93	0.38	4.12	1.66	2.47	0.642	1.43
GCTAGGAGGACAAGGTCAGAGCTTTGTCCGTAGA	1.46	1.37	-0.572	0.865	-0.916	2.36	0.985	1.44	-0.224	0.93
TCTTGTAGATCAACAGAAGGTTAAGAAAGATCGA	0.396	1.11	0.0845	0.953	-0.0831	1.27	0.104	1.35	2.82	2.04
CCGACTCGGGCAAGGTTACCATAACGCACAGCCA	-0.303	0.69	-0.249	0.349	-1.13	0.95	1.01	0.916	-0.148	-7.81e-07
ATCTCTAGGTAAAGTTAGTTCAGTGAATGCAAAT	0.83	3.72	0.641	0.747	0.893	0.661	0.555	1.07	0.112	1.03
GCTAGTTGGTCGGTAAAAGGTCACACACCGGTCG	3.17	4.03	3.77	3.81	0.63	4.74	5.58	6.73	4.85	6.87
GCTGCTAGGACAGGTTGGTCAGCTAACGGGTACG	-0.662	-0.909	-0.343	-0.926	-0.654	-0.661	0.0442	-0.697	-1.16	-0.722
ATCTCTATGTAAGACTCAGTTCAGTGAAGAACGC	-0.0618	0.138	0.304	-0.0643	0.391	-0.231	0.076	-0.0831	-0.162	-0.281
CCTAGCTGGTCAGGAGGTCACACACCGGATATGA	3.53	3.73	1.44	3.21	0.171	4.14	2.84	3.59	1.08	2.74
ATCTCTAGGTAAGACTCAGTTCTGTGAAGAACGC	0.335	0.184	0.199	0.00724	0.696	0.118	-0.0876	-0.0102	-0.0402	-0.012
ACAAGTTGGTCAGCTGAGGTCACACACAATTCGG	3.12	3.24	2.34	3.77	0.506	3.78	2.28	2.38	0.435	1.74
CCTACTGGGCCAAGGTCATCGATCAGTCAAAGCA	3.48	3.15	0.707	2.74	-0.415	4.23	4.52	4.7	2	4.15
TCTGCTAGGTCAAAGATGGTCAGCTAATCTGCTA	3.55	3.06	0.0702	2.07	0.0441	3.73	3.32	4.37	2.61	3.76
CCTTACGGTTCACGAGGTTATAGCACGACGAGCG	3.45	3.49	1.87	2.57	0.189	3.75	1.96	2.4	0.593	1.58
